Source: ChEMBL document CHEMBL1961873, “Compounds: GSK PKIS; Assays: Nanosyn kinase panel” (2012)

Biological target: Cyclin-dependent kinase 6 (Homo sapiens) (UniProt Q00534);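 also: mean percent inhibition of the kinase bound to its cyclin partner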
Settings: at 1 µM

Cyclin-dependent kinase 6 (Homo sapiens), sequence (Q00534 whole entry): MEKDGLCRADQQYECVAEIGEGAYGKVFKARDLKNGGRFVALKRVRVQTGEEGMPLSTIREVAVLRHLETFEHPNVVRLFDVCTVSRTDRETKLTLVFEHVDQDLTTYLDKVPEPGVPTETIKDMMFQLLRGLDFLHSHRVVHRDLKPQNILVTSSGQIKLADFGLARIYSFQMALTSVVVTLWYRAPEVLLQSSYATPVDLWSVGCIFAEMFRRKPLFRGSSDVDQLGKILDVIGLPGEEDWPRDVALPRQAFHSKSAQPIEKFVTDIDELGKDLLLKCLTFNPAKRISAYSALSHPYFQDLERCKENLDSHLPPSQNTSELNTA

Row | SMILES | inhibition [%]
1 | O=C(Nc1n[nH]c2cc(-c3ccc(F)cc3)ccc12)C1CC1 | 24.6
2 | O=S(=O)(CCNCc1ccc(-c2ccc3ncnc(Nc4ccc(OCc5cccc(F)c5)c(Cl)c4)c3c2)o1)c1ccccc1 | 2.65
3 | COc1cc2ncn(-c3cc(OCc4ccccc4C(F)(F)F)c(C(=O)N(C)C)s3)c2cc1OC | -0.75
4 | COc1ccc(-c2cc3c(N)ncnc3o2)cc1 | 2.82
5 | Cc1ccc2c(-c3ccnc(Nc4ccccc4)n3)c(-c3ccc(F)cc3)nn2n1 | 5.2
6 | Nc1nc(-c2cccc(Cl)c2)c(-c2ccc3ncccc3n2)s1 | -2.65
7 | CNC(=O)c1cncc(/C=C/c2ccccc2Cl)c1 | -1.1
8 | COc1ccc2c(-c3ccnc(Nc4cccc(OC(F)(F)F)c4)n3)cnn2n1 | 14.6
9 | CCCN1CCC(c2ccc(Nc3nc(Nc4cc(F)ccc4C(N)=O)c4cc[nH]c4n3)c(OC)c2)CC1 | 17.9
10 | COc1cc2c(cc1Nc1nc(Nc3ccsc3C(N)=O)c3cc[nH]c3n1)N(C(=O)CN(C)C)CCC2(C)C | 9.92
11 | Fc1ccc(-c2cc(-c3c[nH]nc3-c3ccccn3)ccn2)cc1 | 2.29
12 | CCNC(=O)O[C@H]1CN[C@H](C#Cc2cc3ncnc(Nc4ccc(OCc5cccc(F)c5)c(Cl)c4)c3s2)C1 | 9.16
13 | c1ccc(COc2ccc(Nc3ncnc4ccc(-c5ccco5)cc34)cc2)cc1 | -1.6
14 | NC(=O)c1sc(-n2cnc3ccc(C(F)(F)F)cc32)cc1OCc1ccccc1Br | 1.76
15 | CS(=O)(=O)CCNCc1ccc(-c2ccc3ncnc(Nc4ccc(OCc5ccccc5)c(C(F)(F)F)c4)c3c2)o1 | -4.19
16 | CC(=O)Nc1cccc(C#Cc2cncnc2Nc2ccc(OCc3cccc(F)c3)c(Cl)c2)c1 | -0.16
17 | CCn1c(-c2nonc2N)nc2ccccc21 | 1.55

Row | SMILES | inhibition [%]
18 | COc1cccc(-n2ncc3c(N/N=C/c4ccc(F)cc4)ncnc32)c1 | 16.8
19 | CCN1CCC(CC(=O)Nc2n[nH]c3nnc(-c4cccc(F)c4F)cc23)CC1 | 17.4
20 | COc1cc(Nc2nccc(Nc3ccc4c(C)n[nH]c4c3)n2)cc(OC)c1OC | 3.31
21 | CCn1c(-c2nonc2N)nc2cnc(Oc3cccc(NC(=O)c4ccc(N(C)C)cc4)c3)cc21 | 1.62
22 | COc1ccc(-c2oc3ncnc(N)c3c2-c2ccc(NC(=O)Nc3cc(C(F)(F)F)ccc3F)cc2)cc1 | 3.67
23 | CCN(CC)S(=O)(=O)c1ccc(OC)c(Nc2ncc(-c3ccccc3)o2)c1 | 2.95
24 | Fc1ccc(-c2nn3ncccc3c2-c2ccnc(Nc3ccc4c(c3)OCCO4)n2)cc1 | 2.72
25 | CCCN(CCS(C)(=O)=O)Cc1ccc(-c2ccc3ncnc(Nc4ccc(OCc5cccc(F)c5)c(Cl)c4)c3c2)o1 | 7
26 | CCn1c(-c2nonc2N)nc2c(C#CC(C)(C)O)nc(OC[C@H](N)c3ccccc3)cc21 | -0.97
27 | COc1cccc(-c2c[nH]c3c(N/N=C/c4ccncc4)ncnc23)c1 | 51.4
28 | c1cc(-c2cnn3nc(N4CCOCC4)ccc23)nc(NC2CC2)n1 | 30.7
29 | CN(C)CCOc1ccc(-c2nc(-c3ccncc3)c(-c3ccc4c(c3)CC/C4=N\O)[nH]2)cc1 | 9.02
30 | CCc1nn2ncccc2c1-c1ccnc(NC2CC2)n1 | 10.1
31 | Clc1ccc(-c2nn3ncccc3c2-c2ccnc(Nc3ccccc3)n2)cc1 | 4.53
32 | COc1cc(/C=N/Nc2ncnc3[nH]ncc23)ccc1O | 15.9
33 | NS(=O)(=O)c1ccc(Nc2ncc(-c3ccccc3)o2)cc1 | 48.6
34 | COc1ccc2[nH]c3c4[nH]c5ccc(OC)cc5c4c4c(c3c2c1)C(=O)NC4=O | 3.6

Biological target: Dual specificity protein kinase CLK2 (Homo sapiens) (UniProt P49760)
Sequence (P49760 whole entry, looked up): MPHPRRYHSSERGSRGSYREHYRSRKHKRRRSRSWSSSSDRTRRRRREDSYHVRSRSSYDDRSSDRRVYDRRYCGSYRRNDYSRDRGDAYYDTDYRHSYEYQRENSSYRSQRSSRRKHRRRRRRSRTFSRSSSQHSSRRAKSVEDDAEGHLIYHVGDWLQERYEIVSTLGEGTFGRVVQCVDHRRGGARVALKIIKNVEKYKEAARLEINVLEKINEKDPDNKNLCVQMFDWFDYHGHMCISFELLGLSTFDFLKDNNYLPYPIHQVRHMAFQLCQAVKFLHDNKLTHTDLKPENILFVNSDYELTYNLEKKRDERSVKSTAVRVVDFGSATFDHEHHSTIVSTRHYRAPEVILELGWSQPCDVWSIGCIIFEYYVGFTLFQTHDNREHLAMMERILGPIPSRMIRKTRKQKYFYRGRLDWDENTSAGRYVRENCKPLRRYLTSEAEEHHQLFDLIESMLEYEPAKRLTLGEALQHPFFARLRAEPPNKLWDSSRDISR
Settings: at 0.1 µM

Row | SMILES | inhibition [%]
35 | O=C(Nc1n[nH]c2cc(-c3ccc(F)cc3)ccc12)C1CC1 | 0.75
36 | O=S(=O)(CCNCc1ccc(-c2ccc3ncnc(Nc4ccc(OCc5cccc(F)c5)c(Cl)c4)c3c2)o1)c1ccccc1 | 0.01
37 | COc1cc2ncn(-c3cc(OCc4ccccc4C(F)(F)F)c(C(=O)N(C)C)s3)c2cc1OC | -0.32
38 | COc1ccc(-c2cc3c(N)ncnc3o2)cc1 | 0.46
39 | Cc1ccc2c(-c3ccnc(Nc4ccccc4)n3)c(-c3ccc(F)cc3)nn2n1 | 2.31
40 | Nc1nc(-c2cccc(Cl)c2)c(-c2ccc3ncccc3n2)s1 | 2.6
41 | CNC(=O)c1cncc(/C=C/c2ccccc2Cl)c1 | -0.38
42 | COc1ccc2c(-c3ccnc(Nc4cccc(OC(F)(F)F)c4)n3)cnn2n1 | 95.4
43 | CCCN1CCC(c2ccc(Nc3nc(Nc4cc(F)ccc4C(N)=O)c4cc[nH]c4n3)c(OC)c2)CC1 | 59.1
44 | COc1cc2c(cc1Nc1nc(Nc3ccsc3C(N)=O)c3cc[nH]c3n1)N(C(=O)CN(C)C)CCC2(C)C | 29
45 | Fc1ccc(-c2cc(-c3c[nH]nc3-c3ccccn3)ccn2)cc1 | 2.53
46 | CCNC(=O)O[C@H]1CN[C@H](C#Cc2cc3ncnc(Nc4ccc(OCc5cccc(F)c5)c(Cl)c4)c3s2)C1 | 1.63
47 | c1ccc(COc2ccc(Nc3ncnc4ccc(-c5ccco5)cc34)cc2)cc1 | 0.31
48 | NC(=O)c1sc(-n2cnc3ccc(C(F)(F)F)cc32)cc1OCc1ccccc1Br | 3.14
49 | CS(=O)(=O)CCNCc1ccc(-c2ccc3ncnc(Nc4ccc(OCc5ccccc5)c(C(F)(F)F)c4)c3c2)o1 | 0.79
50 | CC(=O)Nc1cccc(C#Cc2cncnc2Nc2ccc(OCc3cccc(F)c3)c(Cl)c2)c1 | 2.3
51 | CCn1c(-c2nonc2N)nc2ccccc21 | 2.35

Row | SMILES | inhibition [%]
52 | COc1cccc(-n2ncc3c(N/N=C/c4ccc(F)cc4)ncnc32)c1 | 2.52
53 | CCN1CCC(CC(=O)Nc2n[nH]c3nnc(-c4cccc(F)c4F)cc23)CC1 | 5.35
54 | COc1cc(Nc2nccc(Nc3ccc4c(C)n[nH]c4c3)n2)cc(OC)c1OC | 1.62
55 | CCn1c(-c2nonc2N)nc2cnc(Oc3cccc(NC(=O)c4ccc(N(C)C)cc4)c3)cc21 | -0.04
56 | COc1ccc(-c2oc3ncnc(N)c3c2-c2ccc(NC(=O)Nc3cc(C(F)(F)F)ccc3F)cc2)cc1 | 3.66
57 | CCN(CC)S(=O)(=O)c1ccc(OC)c(Nc2ncc(-c3ccccc3)o2)c1 | 4.15
58 | Fc1ccc(-c2nn3ncccc3c2-c2ccnc(Nc3ccc4c(c3)OCCO4)n2)cc1 | 1.15
59 | CCCN(CCS(C)(=O)=O)Cc1ccc(-c2ccc3ncnc(Nc4ccc(OCc5cccc(F)c5)c(Cl)c4)c3c2)o1 | 1.46
60 | CCn1c(-c2nonc2N)nc2c(C#CC(C)(C)O)nc(OC[C@H](N)c3ccccc3)cc21 | 1.87
61 | COc1cccc(-c2c[nH]c3c(N/N=C/c4ccncc4)ncnc23)c1 | 2.83
62 | c1cc(-c2cnn3nc(N4CCOCC4)ccc23)nc(NC2CC2)n1 | 9.32
63 | CN(C)CCOc1ccc(-c2nc(-c3ccncc3)c(-c3ccc4c(c3)CC/C4=N\O)[nH]2)cc1 | -1.13
64 | CCc1nn2ncccc2c1-c1ccnc(NC2CC2)n1 | 0.1
65 | Clc1ccc(-c2nn3ncccc3c2-c2ccnc(Nc3ccccc3)n2)cc1 | -0.96
66 | COc1cc(/C=N/Nc2ncnc3[nH]ncc23)ccc1O | 2.37
67 | NS(=O)(=O)c1ccc(Nc2ncc(-c3ccccc3)o2)cc1 | 1.81
68 | COc1ccc2[nH]c3c4[nH]c5ccc(OC)cc5c4c4c(c3c2c1)C(=O)NC4=O | 5.12
